Test systems include SK-MEL-2 melanoma; EKVX NSCLC; SN12C renal; UO-31 renal; TK-10 renal; ACHN renal; CAKI-1 renal; A498 renal; CCRF-CEM leukemia; MOLT-4 leukemia.
Test in all cases: NCI-60 one-dose screen, 48 h (100 = growth as untreated, 0 = no growth, -100 = all killed)
Conditions in all cases: 10 µM unless noted

Compounds without any hit were thinned out: in the full panel of roughly 83,000, 20% have a hit.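 The endpoint reported here, percent growth, reads 100 for growth as untreated, 0 for no net growth and -100 for all cells dead.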 A number with no mark means an inactive call. Active and inactive are the calls of the source. The calls were made as follows: active = growth percent below 10; inactive = the rest.

For `O=C(CN1CCN(c2cc3c(cc2F)c(=O)c(C(=O)O)cn3C2CC2)CC1)N/N=C/c1ccco1`, the growth in the assay with SK-MEL-2 melanoma was 105%; in the assay on EKVX NSCLC, 97.8%; in the assay on SN12C renal, 108%; in the assay on UO-31 renal it was 88.3%; in the assay on TK-10 renal, 101%; with ACHN renal, 98.1%. Also, the growth in the assay on CAKI-1 renal is 99.7%; with A498 renal, 91.7%; in the assay with CCRF-CEM leukemia, 107%; in the assay on MOLT-4 leukemia, 93.9%.
In the case of `COc1ccc(C(=O)/C=C/c2ccc(N3CCCCC3)cc2)cc1OC`, the growth was 103% with SK-MEL-2 melanoma; 92.8% in the assay with EKVX NSCLC; 90.5% in the assay on SN12C renal; 73.4% with UO-31 renal; 110% in the assay with TK-10 renal; 100% in the assay with ACHN renal. Further, the growth in the assay on CAKI-1 renal is 90.4%; in the assay on A498 renal it was 87.2%; in the assay with CCRF-CEM leukemia, 81.5%; in the assay with MOLT-4 leukemia, 88.7%.
Turning to `C=C1C(=O)O[C@H]2[C@H]1CC/C(COC(=O)c1cc3cc(Cl)ccc3[nH]1)=C\CC[C@@]1(C)O[C@@H]21`, the growth in the assay with SK-MEL-2 melanoma was -84.2% (active); with EKVX NSCLC it was -83% (active); in the assay with SN12C renal it was -61.2% (active); in the assay with UO-31 renal, -93.6% (active); in the assay with TK-10 renal, -99.3% (active); in the assay with ACHN renal, -89.2% (active). Besides, the growth in the assay with CAKI-1 renal is -89.8% (active); with A498 renal, -11.9% (active); with CCRF-CEM leukemia, -24.8% (active); in the assay on MOLT-4 leukemia, -21% (active).
`COc1cc(/C=C/C(=O)/C=C(O)/C=C/c2ccc(OC(=O)C34CC5CC(CC(C5)C3)C4)c(OC)c2)ccc1OC(=O)C12CC3CC(CC(C3)C1)C2`: the growth in the assay with SK-MEL-2 melanoma is 101%; in the assay on EKVX NSCLC, 101%; with SN12C renal it was 95.5%; in the assay with UO-31 renal, 69.3%; in the assay on TK-10 renal, 97%; in the assay with ACHN renal, 99%. For the same compound, the growth is 91.3% in the assay on CAKI-1 renal, 102% in the assay with A498 renal, 103% in the assay on CCRF-CEM leukemia and 116% in the assay on MOLT-4 leukemia.
`O=C(NNc1cnccn1)c1nc2cc(F)ccc2n2cccc12`: the growth with SK-MEL-2 melanoma was 40.8%; with EKVX NSCLC, 17.9%; in the assay with SN12C renal it was 13.5%; in the assay with UO-31 renal, 16.3%; in the assay on TK-10 renal, 40.5%; in the assay with ACHN renal, 7.64% (active). The growth in the assay on CAKI-1 renal was 7.11% (active); in the assay with A498 renal, -42.1% (active); in the assay on CCRF-CEM leukemia it was 4.42% (active); in the assay on MOLT-4 leukemia it was 5.91% (active).
As for `CN(C)c1ccc(/C=C(\C#N)c2cc3ccccc3[nH]2)cc1`, the growth with SK-MEL-2 melanoma was 27.3%; with EKVX NSCLC, 42.2%; with SN12C renal, 29%; in the assay on UO-31 renal, 37.8%; in the assay with TK-10 renal, 49.2%; in the assay on ACHN renal, 46.2%. Further, the growth is 31.5% in the assay on CAKI-1 renal, 14.4% with A498 renal, 9.57% (active) in the assay with CCRF-CEM leukemia and 38.4% with MOLT-4 leukemia.
For `COc1ccc(Nc2ncccc2/C=C/C(=O)c2cc(OC)c(OC)c(OC)c2)cc1`, the growth with SK-MEL-2 melanoma was -37.6% (active); in the assay with EKVX NSCLC, 60.8%; in the assay with SN12C renal, -18.1% (active); with UO-31 renal it was -79.6% (active); in the assay with TK-10 renal, -14.6% (active); with ACHN renal it was -83.4% (active). For the same compound, the growth is -23.6% (active) with CAKI-1 renal, 64.6% in the assay on A498 renal, -10.4% (active) with CCRF-CEM leukemia and -11.7% (active) with MOLT-4 leukemia.
In the case of `O=C(CCl)NNc1nccc(Nc2ccc(S(=O)(=O)Nc3ccncc3)cc2)n1`, the growth is 38% in the assay on SK-MEL-2 melanoma; 62.2% with EKVX NSCLC; 23.8% in the assay on SN12C renal; 63.3% in the assay on UO-31 renal; 74.6% in the assay on TK-10 renal; 37.7% with ACHN renal. The growth in the assay on CAKI-1 renal is 30.4%; in the assay with A498 renal it was 80.8%; in the assay with CCRF-CEM leukemia, 23.8%; in the assay with MOLT-4 leukemia it was 44%.
On to `COc1cccc(NCc2nnc(Nc3ccc(Cl)cc3)c3ccccc23)c1`, for which the growth is -34.4% (active) in the assay with SK-MEL-2 melanoma; -0.284% (active) in the assay with EKVX NSCLC; 14.5% in the assay on SN12C renal; -42.5% (active) in the assay with UO-31 renal; -40.9% (active) with TK-10 renal; -5.35% (active) in the assay on ACHN renal. Also, the growth in the assay on CAKI-1 renal was 9.01% (active); in the assay on A498 renal it was -26.8% (active); in the assay with CCRF-CEM leukemia, -4.42% (active); in the assay on MOLT-4 leukemia, -27.2% (active).
For the compound `NC(=O)c1cnc(Nc2cccc(N)c2)nc1NCCCNC(=O)C1CCC1`, the growth in the assay with SK-MEL-2 melanoma was 65.2%; in the assay on EKVX NSCLC, 93%; in the assay on SN12C renal, 33%; in the assay on UO-31 renal, 27.8%; in the assay with TK-10 renal, 32.1%; in the assay on ACHN renal it was 49.5%. In addition, the growth with CAKI-1 renal is 37.2%; in the assay with A498 renal, 90.4%; with CCRF-CEM leukemia it was 25.9%; with MOLT-4 leukemia it was 26.1%.
As to `Nc1nc(N)c2c(n1)NC(c1cccc(Nc3ccnc4cc(C(F)(F)F)ccc34)c1)CC(c1ccc(Br)cc1)=N2` (stereo not given), the growth was 52.4% in the assay with SK-MEL-2 melanoma; 51.5% in the assay on EKVX NSCLC; 63% with SN12C renal; 62.2% in the assay with UO-31 renal; 96.8% in the assay on TK-10 renal; 82% with ACHN renal. The growth in the assay with CAKI-1 renal is 48.6%; in the assay on A498 renal, 77.1%; in the assay on CCRF-CEM leukemia, 17%; with MOLT-4 leukemia, 9.24% (active).
For `COc1cc(OC)c(C(=O)C(CN(C)C)CN(C)C)cc1OC`, the growth is 105% with SK-MEL-2 melanoma; 20.3% in the assay on EKVX NSCLC; 107% in the assay with SN12C renal; 10.4% with UO-31 renal; -79.2% (active) with TK-10 renal; -87.6% (active) in the assay on ACHN renal. Moreover, the growth is 20.3% in the assay on CAKI-1 renal, 113% in the assay on A498 renal, -58.1% (active) with CCRF-CEM leukemia and -39.8% (active) in the assay with MOLT-4 leukemia.
For `CC1=CCC(OC(=O)C(C)(C)CC(O)(C(C)O)C(O)C2(C)C=CC(Cc3ccc(C(C)C)cc3)(C(C)C)CC2)(C(C)C)CC1` (stereo not given), the growth in the assay with SK-MEL-2 melanoma was 110%; with EKVX NSCLC it was 98.3%; in the assay with SN12C renal, 105%; in the assay with UO-31 renal, 81.5%; with TK-10 renal it was 86.4%; with ACHN renal it was 102%. The growth in the assay on CAKI-1 renal is 94.6%; in the assay on A498 renal, 76.2%; in the assay on CCRF-CEM leukemia, 79.2%; in the assay on MOLT-4 leukemia, 94.1%.

The values above are taken from PubChem BioAssay (NCI).
